Laboratory results as given in PubChem BioAssay (Tox21).
Results filed as inconclusive are left out. A call without a number means that no potency is given here. Values without a mark were called inactive. Calls of active or inactive are those of the source. Unless noted, calls follow the shape of the dose curve; as a rule, active = well fitted curve in the direction sought with a large enough effect in the repeat runs; inconclusive = weak or mixed curves; inactive = no such curve, though single readings can be large; an effect the other way counts as inactive or inconclusive.

What was measured:
[1] = qHTS assay to identify small molecule agonists of the RXR signaling pathway - cell viability counter screen (AID 1159529); also: nearly all actives have a fitted effect of over 50% in size; also: potency is read from the fitted curve at half-maximal effect
In short: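 Counter screen: CellTiter-Glo luminescence. Cells: RXR-alpha-UAS-bla HEK 293T. Medium: 2% charcoal-stripped FBS. Treatment: 16 h, 37 C. Reagent incubation: 30 min, RT.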

[2] = qHTS assay to identify small molecule antagonists of the retinoid acid receptor (RAR) signaling pathway - cell viability counter screen (AID 1159551); also: nearly all actives have a fitted effect of over 35% in size
In short: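 Following overnight attachment, C3RL4 reporter cells received DMSO-dissolved compounds and then retinol (1 uM final). Six hours later at 37 C, ATP content was measured by CellTiter-Glo luminescence.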

[3] = qHTS assay to identify small molecule antagonists of the estrogen related receptor (ERR) signaling pathway from Tox21 library - cell viability counter screen (AID 1224834); also: nearly all actives have a fitted effect of over 30% in size
In short: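 Viability readout (CellTiter-Fluor fluorescence, 30 min at 37 C) multiplexed with the ERR assay; cells treated 17.5 h at 37 C with compounds delivered in DMSO.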

[4] = target: Luciferin 4-monooxygenase (Photinus pyralis) (UniProt P08659); assay: qHTS assay to identify small molecule inhibitors of firefly luciferase (AID 1224835); also: nearly all actives have a fitted effect of over 25% in size; also: potency is read from the fitted curve at half-maximal effect
In short: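 Inhibition of purified Photinus luciferase is measured by luminescence. Substrate levels (D-luciferin, ATP) sit at their KM values. Each compound is tested in a concentration series.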

[5] = qHTS assay to identify small molecule agonists of the constitutive androstane receptor (CAR) signaling pathway - cell viability counter screen (AID 1224836); also: series mostly up to about 92 µM; nearly all actives have a fitted effect of over 45% in size
In short: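 Double-stable HepG2 hepatoma cells (hCAR plus CYP2B6-2.2kb) are treated for 23 h at 37 C with test compounds in 15-point concentration series. PK11195 at 0.75 uM final is co-added. Cell viability is quantified by CellTiter-Fluor.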

[6] = qHTS assay to identify small molecule antagonists of the constitutive androstane receptor (CAR) signaling pathway - cell viability counter screen (AID 1224837); also: series mostly up to about 92 µM; nearly all actives have a fitted effect of over 45% in size
In short: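 Fluorescence from CellTiter-Fluor served as the viability signal. Human hepatoma HepG2 cells stably bearing hCAR and CYP2B6-2.2kb received compound plus CITCO (50 nM final) for 23 hr.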

[7] = target: Nuclear receptor subfamily 1 group I member 3 (Homo sapiens) (UniProt Q14994); assay: qHTS assay to identify small molecule antagonists of the constitutive androstane receptor (CAR) signaling pathway (AID 1224838);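 also: HepG2 cells stably expressing hCAR with CYP2B6 luciferase reporter stimulated by CITCO; nearly all actives have a fitted effect of over 40% in size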
In short: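 Quantitative HTS in double-stable HepG2-CYP2B6-hCAR cells. After 4 h plating, cells get compound (15 concentrations) and CITCO at 50 nM final, incubate 24 h at 37 C, then ONE-Glo luminescence is read.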

[8] = target: Nuclear receptor subfamily 1 group I member 3 (Homo sapiens) (UniProt Q14994); assay: qHTS assay to identify small molecule agonists of the constitutive androstane receptor (CAR) signaling pathway (AID 1224839); also: nearly all actives have a fitted effect of over 15% in size; also: potency is read from the fitted curve at half-maximal effect
In short: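 Readout: firefly luciferase luminescence via ONE-Glo. System: HepG2 double-stable for hCAR and CYP2B6-2.2kb. Conditions: 15-point compound titration, PK11195 at 0.75 uM final, 24 h incubation.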

[9] = qHTS assay to identify small molecule antagonists of the estrogen related receptor signaling pathway with the pleiotropic PPARgamma coactivator (PGC) from Tox21 10K library - cell viability counter screen (AID 1224840; active = well fitted cell-killing curve with a large enough effect in the repeat runs, not every such curve was filed as active; also: nearly all actives have a fitted effect of over 40% in size)
In short: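 Compounds in DMSO, alongside positive and negative controls, were pinned onto PGC/ERR cells (2,000 per well). Exposure lasted 17.5 hours at 37 C, followed by a 30-minute CellTiter-Fluor incubation and fluorescence reading.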

[10] = qHTS assay to identify small molecule antagonists of the retinoic acid receptor (RAR) signaling pathway (AID 1159552; also: nearly all actives have a fitted effect of over 50% in size)
In short: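 Antagonism of retinol-induced RARE reporter activity was measured in C3RL4 cells. Exposure to compounds and 1 uM final retinol lasted 6 hr at 37 C, with luminescence as endpoint.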

[11] = qHTS assay to identify small molecule agonists of the retinoic acid receptor (RAR) signaling pathway (AID 1159553); also: potency is read from the fitted curve at half-maximal effect
In short: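 Cell line C3RL4, RARE luciferase reporter. Treatment: compounds in DMSO, 6 hr, 37 C, 5% CO2, after overnight plating. Detection: luminescence, 30 min RT after reagent.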

[12] = qHTS assay to identify small molecule antagonists of the estrogen related receptor signaling pathway with the pleiotropic PPARgamma coactivator (PGC) from Tox21 10K library (AID 1224841; call rule not given here; also: actives are mostly falling curves and most rising ones were filed inactive; nearly all actives have a fitted effect of over 50% in size; also: potency is read from the fitted curve at half-maximal effect)
In short: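 Compound exposure ran 18 hours at 37 C in PGC/ERR cells (2,000/well) that had first rested 6 hours in a 37 C/5% CO2 incubator. Luciferase activity was then detected with One-Glo after a 30-minute room-temperature step.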

[13] = qHTS assay to identify small molecule agonists of the estrogen related receptor signaling pathway with the pleiotropic PPARgamma coactivator (PGC) from Tox21 10K library (AID 1224842); also: nearly all actives have a fitted effect of over 15% in size
In short: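 Luminescence from One-Glo (30 min, room temperature) measured after PGC/ERR cells had 18 h at 37 C with pinned compound (23 nL in DMSO). Cells had been seeded at 2,000 per well and pre-incubated 6 h.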

Sequence of Luciferin 4-monooxygenase (Photinus pyralis) (P08659 whole entry, looked up): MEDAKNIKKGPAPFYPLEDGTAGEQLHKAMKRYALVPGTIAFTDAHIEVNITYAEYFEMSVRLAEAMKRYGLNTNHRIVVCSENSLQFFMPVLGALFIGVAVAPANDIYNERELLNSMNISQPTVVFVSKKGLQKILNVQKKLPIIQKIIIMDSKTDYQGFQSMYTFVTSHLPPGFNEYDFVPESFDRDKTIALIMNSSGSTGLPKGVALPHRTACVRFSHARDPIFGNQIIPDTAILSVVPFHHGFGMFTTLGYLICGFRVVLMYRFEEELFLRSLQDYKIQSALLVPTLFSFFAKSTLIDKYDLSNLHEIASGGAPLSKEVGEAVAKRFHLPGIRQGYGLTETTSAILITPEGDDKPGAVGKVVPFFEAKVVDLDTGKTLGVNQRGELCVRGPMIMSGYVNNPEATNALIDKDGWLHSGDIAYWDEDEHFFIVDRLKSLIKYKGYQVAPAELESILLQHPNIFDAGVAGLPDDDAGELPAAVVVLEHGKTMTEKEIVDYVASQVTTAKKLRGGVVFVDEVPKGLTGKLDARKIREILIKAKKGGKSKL
Sequence of Nuclear receptor subfamily 1 group I member 3 (Homo sapiens) (Q14994 whole entry, looked up): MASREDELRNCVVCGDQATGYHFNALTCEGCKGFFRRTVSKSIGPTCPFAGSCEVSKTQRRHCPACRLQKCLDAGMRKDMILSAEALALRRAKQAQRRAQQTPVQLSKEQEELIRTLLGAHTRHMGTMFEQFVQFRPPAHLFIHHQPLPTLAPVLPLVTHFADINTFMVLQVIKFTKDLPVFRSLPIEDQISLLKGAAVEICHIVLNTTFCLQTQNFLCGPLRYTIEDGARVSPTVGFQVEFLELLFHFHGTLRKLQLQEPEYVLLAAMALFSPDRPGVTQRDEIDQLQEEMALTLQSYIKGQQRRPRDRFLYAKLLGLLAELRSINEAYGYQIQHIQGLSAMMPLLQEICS

Row | SMILES | Potency [1] | outcome [2] | Potency [3] | Potency [4] | outcome [5] | outcome [6] | Potency [7] | Potency [8] | outcome [9] | Potency [10] | Potency [11] | Potency [12] | Potency [13]
1 | CCCCCOC(=O)Nc1nc(=O)n([C@@H]2O[C@H](C)[C@@H](O)[C@H]2O)cc1F | inactive | inactive | inactive | inactive | inactive | inactive | inactive | inactive | inactive | – | – | – | –
2 | O=[N+]([O-])c1ccc(Oc2ccc([N+](=O)[O-])cc2)cc1 | inactive | inactive | inactive | inactive | inactive | inactive | – | inactive | inactive | inactive | inactive | inactive | inactive
3 | CC(C)(O)Cc1ccccc1 | inactive | inactive | inactive | inactive | inactive | inactive | inactive | inactive | inactive | inactive | inactive | inactive | inactive
4 | COc1cc(CCC(C)=O)ccc1O | inactive | inactive | inactive | – | inactive | inactive | inactive | inactive | inactive | inactive | inactive | inactive | inactive
5 | CCCCCCCCCCCCCCC | inactive | inactive | inactive | inactive | inactive | inactive | inactive | inactive | inactive | inactive | inactive | inactive | inactive
6 | CCO[Si](CCCN=C=O)(OCC)OCC | inactive | inactive | inactive | – | inactive | inactive | inactive | inactive | inactive | inactive | inactive | inactive | inactive
7 | CCC(=O)Nc1cccc(N)c1 | inactive | inactive | inactive | inactive | inactive | inactive | inactive | – | inactive | inactive | inactive | inactive | inactive
8 | CCCC(C)C(=O)O (stereo not drawn) | 18.7 µM (active) | inactive | inactive | inactive | inactive | inactive | inactive | – | inactive | inactive | inactive | 52.3 µM (active) | inactive
9 | COc1ccc2cc(C=O)ccc2c1 | inactive | inactive | inactive | 34.7 µM (active) | inactive | inactive | inactive | inactive | inactive | inactive | inactive | inactive | inactive
10 | C=C(C)C(=O)OCCC(C)OC(=O)C(=C)C (stereo not drawn) | inactive | inactive | inactive | – | inactive | inactive | inactive | inactive | inactive | inactive | inactive | inactive | inactive
11 | CC1=CCC2C(C1)C2(C)C (stereo not drawn) | inactive | inactive | inactive | inactive | inactive | inactive | inactive | inactive | inactive | – | – | – | –
12 | COc1ccc(COC=O)cc1 | inactive | inactive | inactive | inactive | inactive | inactive | inactive | inactive | inactive | inactive | inactive | inactive | inactive
13 | CC(C)COC(=O)C(C)C | inactive | inactive | inactive | inactive | inactive | – | inactive | inactive | inactive | inactive | inactive | – | inactive
14 | O=C1CC2(CCCC2)CC(=O)N1 | inactive | inactive | inactive | – | inactive | – | inactive | – | inactive | inactive | inactive | – | –
15 | Cc1onc(-c2ccccc2)c1-c1ccc(S(N)(=O)=O)cc1 | inactive | inactive | – | inactive | inactive | – | inactive | inactive | inactive | inactive | inactive | 23.7 µM (active) | inactive
16 | CCCC=O | inactive | inactive | inactive | inactive | inactive | inactive | inactive | inactive | inactive | inactive | inactive | – | inactive
17 | CCO[Si](C)(OCC)OCC | inactive | inactive | inactive | – | inactive | – | – | – | inactive | inactive | inactive | inactive | inactive
18 | CCC(=O)/C=C/c1ccc(OC)cc1 | inactive | inactive | inactive | 35.6 µM (active) | inactive | inactive | inactive | 54.5 µM (active) | inactive | inactive | 61.1 µM (active) | inactive | inactive
19 | C#CC(C)(O)CC(C)C (stereo not drawn) | inactive | inactive | inactive | inactive | inactive | inactive | – | inactive | inactive | inactive | inactive | inactive | inactive
20 | CCCCCCOC(=O)c1ccccc1O | inactive | inactive | – | 17.8 µM (active) | inactive | – | – | inactive | inactive | inactive | inactive | inactive | inactive
